What all share (test): NCI-60 one-dose screen, 48 h (100 = growth as untreated, 0 = no growth, -100 = all killed)
Holding throughout (conditions): 10 µM unless noted

Assay [1] has as its system MOLT-4 leukemia.
The subject of assay [2] is SR leukemia.
Assay [3] has as its system RPMI-8226 leukemia.
For assay [4], the system named is OVCAR-8 ovarian.
Assay [5] deals with OVCAR-5 ovarian.
Assay [6] concerns OVCAR-4 ovarian.
Assay [7] has as its system SK-OV-3 ovarian.
For assay [8], the system named is IGROV1 ovarian.
The subject of assay [9] is OVCAR-3 ovarian.
Assay [10] concerns HS 578T breast.
In assay [11] the test system is NCI/ADR-RES ovarian.
The test system of assay [12] is T-47D breast.
In assay [13] the test system is BT-549 breast.
Assay [14] relates to MDA-MB-435 melanoma.
In assay [15] the test system is SW-620 colon.
Assay [16] concerns MCF7 breast.
Assay [17] relates to HCT-116 colon.
In assay [18] the test system is HCC-2998 colon.
In assay [19] the test system is KM12 colon.

Molecules are shown by their SMILES. “And” between values parts separate entries of the source, which are not always exact repeats. Equal entries are not always repeated. The panel holds about 83,000 compounds, 20% with a hit somewhere; the sample as a whole holds those more often.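 Growth was measured after 48 h exposure to one concentration of compound in 96-well plates. Values under 10 count as active.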 Values without a mark were called inactive. The source made the active and inactive calls.

Consider `O=C(NC1=NCC[Se]1)c1ccccc1O`, for which the growth was 30.3% in assay [1]; 19% in assay [2]; 64.8% in assay [3]; 47.4% in assay [4]; 53.3% in [5]; 71.1% in assay [6]. Moreover, the growth in assay [7] is 135%; in assay [8], -8.34% (active); in [9], 69.8%; in [10], 35.5%; in assay [11], 21.5%; in [12], 79.4%. Further, the growth in [13] was 82.1%; in assay [14], 48.3%; in assay [15] it was 72.9%; in assay [16], 51.4%; in assay [17], 20.3%; in [18], 90%. Besides, the growth in [19] was 71.5%.

In the case of `CN(C)[C@@H]1C(=O)C(C(N)=O)=C(O)[C@@]2(O)C(=O)C3=C(O)c4c(O)ccc(Cl)c4[C@@](C)(O)[C@H]3C[C@@H]12`, the growth in assay [1] is 99.5% and 121%; in assay [2], 87.9% and 82.8%; in [3] it was 87% and 91.1%; in [4] it was 98.7% and 91.7%; in assay [5], 92.1% and 94.8%; in [6], 98.3% and 98.6%. For the same molecule, the growth was 90.3% and 95.8% in [7]; 78.7% and 87.2% in assay [8]; 112% and 102% in [9]; 94.7% and 91.7% in assay [10]; 104% and 109% in assay [11]; 91.5% and 97.7% in assay [12]. Also, the growth in assay [13] is 87.6%; in assay [14] it was 99.6% and 103%; in assay [15] it was 101% and 97.7%; in assay [16], 94.8% and 86.8%; in assay [17], 81.4% and 102%; in assay [18], 92.2% and 125%. For the same molecule, the growth in [19] was 94.7% and 102%.

`Cc1ccc(S(=O)(=O)n2cc([C@@]3(O)C[C@H](CSC#N)OC3=O)c3ccccc32)cc1`: the growth in [1] is 7.16% (active); in [2] it was 49%; in assay [3] it was 16.3%; in [4], 83.2%; in [5], 83.9%; in assay [6], 75.7%. The growth in assay [7] was 99.6%; in assay [8], 71.6%; in assay [9] it was 54.8%; in [10], 44.4%; in [11], 82.2%; in assay [12] it was 62.8%. The growth in assay [13] was 70.9%; in assay [14], 63.3%; in assay [15], 36.1%; in [16], 23.6%; in assay [17], 45.6%; in [18], 25.1%. Further, the growth in assay [19] was 68.7%.

Take `CC[C@H](C)[C@H](NC(=O)[C@H]1CCCCN1C)C(=O)N(C)[C@H](C[C@@H](OC(C)=O)c1nc(C(=O)N[C@@H](Cc2ccccc2)C[C@H](C)C(=O)O)cs1)C(C)C`: the growth is 12.8% in [1]; 2.65% (active) in assay [2]; 34.1% in assay [3]; 21% in assay [4]; 57.7% in assay [5]; 52.6% in assay [6]. Further, the growth in assay [7] is 12.3%; in [8], 30.2%; in [9], -4.44% (active); in [10], 25.3%; in assay [11] it was 12.2%; in assay [12], 70.5%. Moreover, the growth is -37.2% (active) in assay [13]; -10.9% (active) in assay [14]; 35.2% in assay [15]; 14.6% in [16]; 5.71% (active) in assay [17]; 13.7% in [18]. Also, the growth in assay [19] was 0.294% (active).

With `C[C@]12CC[C@H]3[C@@H](CC=C4c5nc(-c6ccc(Br)cc6)sc5CC[C@@]43C)[C@@H]1CC[C@@H]2O`, the growth in assay [1] was 89.2%; in assay [2], 98.2%; in assay [3], 54.6%; in assay [4] it was 106%; in [5] it was 90%; in assay [6], 95.1%. Also, the growth in assay [7] is 95.1%; in assay [8] it was 99.1%; in [9], 103%; in assay [10] it was 74%; in assay [11], 99.5%; in assay [12], 92.6%. For the same molecule, the growth in [13] was 82.8%; in assay [14], 96.1%; in assay [15] it was 108%; in assay [16] it was 87.2%; in [17] it was 84.9%; in [18], 110%. Moreover, the growth in assay [19] is 102%.

In the case of `O=C(NCCCN1CC1)Nc1cccc2ccccc12`, the growth was 103% and 83.7% in [1]; 102% and 87.1% in assay [2]; 100% and 88.4% in [3]; 80.1% and 79.3% in assay [4]; 105% and 113% in assay [5]; 105% and 114% in [6]. Besides, the growth in [7] was 101% and 95.8%; in assay [8] it was 87.5% and 86.9%; in assay [9] it was 109% and 113%; in [10], 96.2% and 106%; in assay [11], 101%; in assay [12] it was 86.4%. In addition, the growth in assay [13] is 90.3% and 105%; in assay [14], 108% and 88%; in assay [15], 99% and 89.6%; in [16], 82% and 77.9%; in [17], 98.1% and 94.2%; in assay [18], 97.9% and 93.4%. For the same molecule, the growth in assay [19] was 103% and 102%.

Turning to `Cc1cc(C(C)(C)C)ccc1O`, the growth is 99.5% in [1]; 93.8% in assay [2]; 105% in assay [3]; 102% in [4]; 120% in assay [5]; 109% in [6]. The growth in [7] was 100%; in assay [8] it was 107%; in assay [9] it was 105%; in assay [10], 99.8%; in assay [11], 98.3%; in [12], 103%. The growth was 109% in [13]; 111% in [14]; 108% in assay [15]; 101% in assay [16]; 95.6% in assay [17]; 106% in assay [18]. The growth in [19] was 103%.

Take `CCCCCCCCCCCCCCCCCC1OCC(COC(=O)O[C@@H](C(=O)O[C@H]2C[C@@]3(O)[C@@H](OC(=O)c4ccccc4)[C@@H]4[C@]5(OC(C)=O)CO[C@@H]5C[C@H](O)[C@@]4(C)C(=O)[C@H](OC(C)=O)C(=C2C)C3(C)C)[C@@H](NC(=O)c2ccccc2)c2ccccc2)O1` (some centres not stated): the growth was 43.6% in assay [1]; 18% in assay [2]; 4.08% (active) in assay [3]; 48.9% in [4]; 55.5% in assay [5]; 67.4% in [6]. The growth in [7] is 49.5%; in assay [8], 47.6%; in [9], 15.7%; in [10] it was 28.9%; in assay [11], 103%; in assay [12] it was 32.9%. Moreover, the growth in assay [13] was 58.8%; in assay [14] it was -71.2% (active); in assay [15], 39.6%; in assay [16], 18.3%; in [17] it was 18.2%; in assay [18], 32%. Moreover, in assay [19], the growth is 14.3%.

In the case of `CO[C@@H]([CH2][Hg][O]C(=O)c1ccccc1)[C@@H]([CH2][Hg][O]C(=O)c1ccccc1)OC`, the growth in [1] is 27.4%; in [2], 50.2%; in assay [3], 92.2%; in assay [4] it was 83.8%; in assay [5] it was 111%; in assay [6], 93.8%. In addition, the growth in [7] was 73.2%; in assay [8] it was 96.4%; in assay [9], -92.8% (active); in [10] it was 113%; in assay [11], 105%; in [12], 87.7%. Also, the growth was 110% in assay [13]; 104% in assay [14]; 66.1% in [15]; 46.4% in [16]; -60.5% (active) in assay [17]; 118% in assay [18]. For the same molecule, in assay [19], the growth is 101%.

In the case of `O=C=Nc1ccc(Br)cc1`, the growth is 111% in assay [1]; 98.5% in [2]; 98.9% in assay [3]; 107% in assay [4]; 109% in assay [5]; 98.5% in assay [6]. The growth in assay [7] is 99.1%; in assay [8], 112%; in assay [9] it was 105%; in assay [10] it was 106%; in [11], 107%; in assay [12], 92.2%. Also, the growth in [13] was 98.3%; in assay [14], 108%; in assay [15], 103%; in assay [16] it was 97.8%; in [17], 94.3%; in [18], 100%. Further, in assay [19], the growth is 105%.

For `O=C(Cc1ccccc1)c1ccccc1`, the growth in assay [1] is 107%; in [2], 100%; in [3], 85.4%; in assay [4], 108%; in [5], 108%; in assay [6], 99.3%. Also, the growth in [7] is 113%; in assay [8] it was 110%; in [9], 106%; in assay [10] it was 90.3%; in [11], 105%; in [12], 100%. Moreover, the growth in assay [13] is 100%; in assay [14], 102%; in assay [15], 96.6%; in assay [16], 92%; in assay [17] it was 101%; in assay [18], 114%. Also, the growth in assay [19] is 99.8%.

Regarding `O=C(Cc1ccccc1)NC(O)C(Cl)(Cl)Cl` (configuration not stated), the growth in assay [1] is 96.1%; in assay [2], 101%; in [3] it was 104%; in assay [4], 96.1%; in [5] it was 111%; in [6], 105%. The growth in assay [7] was 106%; in assay [8] it was 115%; in [9], 124%; in assay [10] it was 124%; in [11], 107%; in assay [12], 110%. In addition, the growth in assay [13] was 96.8%; in assay [14] it was 109%; in assay [15], 117%; in assay [16], 93.1%; in assay [17], 107%; in assay [18], 110%. The growth in assay [19] is 119%.

On to `O=c1[nH]c(=O)[nH]c(=O)[nH]1`, for which the growth in [1] is 80.8%; in assay [2], 104%; in [3], 60.1%; in [4], 106%; in assay [5] it was 103%; in assay [6], 119%. Moreover, the growth is 110% in assay [7]; 68.2% in assay [8]; 119% in assay [9]; 95.7% in [10]; 102% in assay [11]; 102% in [12]. For the same molecule, the growth is 145% in assay [13]; 114% in assay [14]; 108% in [15]; 97.1% in [16]; 97.2% in assay [17]; 117% in assay [18]. Also, the growth in [19] is 107%.

These data come from PubChem BioAssay (NCI).
